test system: FLX1 + dox-induced PRKAR1A G325D; experiment: difference in log2 fold change of viability vs plate median (dox-induced PRKAR1A G325D minus uninduced); higher = compound less effective when PKA is inhibited; details: concentration: not stated (2 or 5 uM); 5 days
Experimental: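 For each plate a log2 fold change vs the plate median was derived, and the values without dox were subtracted from those with dox, averaged over three biological replicates.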

SMILES | difference in log2 fold change of viability
C=CC(=O)Nc1cccc(Nc2nc(Nc3ccc(Oc4ccnc(C(=O)NC)c4)cc3)ncc2F)c1 | -0.452
C[C@@H](N)[C@H]1CC[C@H](C(=O)Nc2ccncc2)CC1 | 0.511
C[C@H](Nc1ncnc2nc[nH]c12)c1cc2cccc(Cl)c2c(=O)n1-c1ccccc1 [Duvelisib (IPI-145, INK1197)] | -0.0226
CO[C@H]1C[C@@H]2CC[C@@H](C)[C@@](O)(O2)C(=O)C(=O)N2CCCC[C@H]2C(=O)O[C@H]([C@H](C)C[C@@H]2CC[C@H](n3cnnn3)[C@H](OC)C2)CC(=O)[C@H](C)/C=C(\C)[C@@H](O)[C@@H](OC)C(=O)[C@H](C)C[C@H](C)/C=C/C=C/C=C/1C [Zotarolimus(ABT-578)] | 0.358
CC1=C(C(=O)Nc2cc3cn[nH]c3cc2F)C(c2ccc(C(F)(F)F)cc2)CC(=O)N1 (stereo not given) | 0.418
C[C@@H](Oc1cc(-c2cnn(C3CCNCC3)c2)cnc1N)c1c(Cl)ccc(F)c1Cl | -0.703
CC(C)CC(=O)Nc1n[nH]c2c1CN(C(=O)C1CCN(C)CC1)C2(C)C | 0.243
COCC(=O)NC/C=C/c1ccc2ncnc(Nc3ccc(Oc4ccc(C)nc4)c(C)c3)c2c1 | 0.0049
CSc1cccc(Nc2ncc3cc(-c4c(Cl)cccc4Cl)c(=O)n(C)c3n2)c1 | -0.0582
Cc1cnc(Nc2ccc(N3CCN(C)CC3)cc2)nc1Nc1cccc(S(=O)(=O)NC(C)(C)C)c1 | -0.303
Cn1cc(C2=C(c3ccc(Cl)cc3Cl)C(=O)NC2=O)c2ccccc21 | 0.189
Cc1cc(N2CCOCC2)cc2[nH]c(-c3c(NC[C@@H](O)c4cccc(Cl)c4)cc[nH]c3=O)nc12 | -1.17
O=c1c(-c2ccc(O)cc2)coc2cc(O)cc(O)c12 [Genistein] | 0.126
N#Cc1c(O)c2c(-c3ccc(-c4ccccc4O)cc3)csc2[nH]c1=O | 0.134
Cc1cnc(Nc2ccc(OCCN3CCCC3)cc2)nc1Nc1cccc(S(=O)(=O)NC(C)(C)C)c1 | -0.00786
CC(C)(C)c1ccc(S(=O)(=O)/C=C/C#N)cc1 | 0.145
COc1cc2ncnc(Nc3ccc(Cl)cc3F)c2cc1OC | -0.233
O=C(NOC[C@H](O)CO)c1ccc(F)c(F)c1Nc1ccc(I)cc1F | -1.04
COc1cc2c(c(OC)c1OC)-c1c(cc3c(c1OC)OCO3)CC(C)C(C)C2 (stereo not given) [Schisandrin B (Sch B)] | 0.277
COc1ncc(-c2ccc3nccc(-c4ccnnc4)c3c2)cc1NS(=O)(=O)c1ccc(F)cc1F | 0.179

SMILES | difference in log2 fold change of viability
Nc1nc(Nc2ccc(S(N)(=O)=O)cc2)nn1C(=O)c1c(F)cccc1F | 0.0351
CO[C@@H](C(=O)N1Cc2[nH]nc(NC(=O)c3ccc(N4CCN(C)CC4)cc3)c2C1)c1ccccc1 | 0.428
CCCS(=O)(=O)Nc1ccc(F)c(C(=O)c2c[nH]c3ncc(-c4ccc(Cl)cc4)cc23)c1F [Vemurafenib (PLX4032, RG7204)] | 0.336
CC(=O)Nc1nc(C)c(-c2ccc(Cl)c(S(=O)(=O)NCCO)c2)s1 | 1.62
O=C(NCc1cccc(O)c1)Nc1nc(-c2ccncc2)cs1 | -0.0799
O=C1Nc2ccccc2/C1=C1/Nc2ccccc2C1=O [Indirubin] | 0.211
CS(=O)(=O)CCNCc1ccc(-c2ccc3ncnc(Nc4ccc(OCc5cccc(F)c5)c(Cl)c4)c3c2)o1 | 0.519
C[C@@H](Oc1cc(-n2cnc3ccc(CN4CCN(C)CC4)cc32)sc1C(N)=O)c1ccccc1C(F)(F)F | -0.2
CN(C)Cc1cccc(N/C(=C2\C(=O)Nc3cc(C(N)=O)ccc32)c2ccccc2)c1 | -0.409
Cn1ncc(Cl)c1-c1cc(C(=O)N[C@H](CN)Cc2ccc(F)c(F)c2)oc1Cl | -0.0579
Cn1sc(=O)n(Cc2ccccc2)c1=O | 0.221
O=C1NC(=O)C(c2cnc3ccccn23)=C1c1cn2c3c(cc(F)cc13)CN(C(=O)N1CCCCC1)CC2 | 0.116
COc1cc(OC)c(/C=C/S(=O)(=O)Cc2ccc(OC)c(NCC(=O)O)c2)c(OC)c1 | 0.2
Cc1ccc(NC(=O)c2ccc(CN3CCN(C)CC3)cc2)cc1Nc1nc(-c2cccnc2)cs1 [Masitinib (AB1010)] | 0.682
CCCCCCCCCCCCc1ccc(S(=O)(=O)Nc2nncs2)cc1 | 0.132
COc1cc2nccc(Oc3ccc(NC(=O)C4(C(=O)Nc5ccc(F)cc5)CC4)cc3)c2cc1OC [Cabozantinib malate (XL184)] | -0.77
CC(C)CCN1c2nc(Nc3cc(F)c(O)c(F)c3)ncc2N(C)C(=O)C1C (stereo not given) | -0.074
O=C(NOCC(O)CO)c1cc(Br)c(F)c(F)c1Nc1ccc(I)cc1F (stereo not given) | -1.06
COc1cc2nccc(Oc3ccc(NC(=O)C4(C(=O)Nc5ccc(F)cc5)CC4)cc3)c2cc1OC | 0.457
COc1cc2ncnc(Nc3ccc(F)c(Cl)c3)c2cc1NC(=O)/C=C/CN1CCCCC1 | -0.0217

— the supplement of paper PMC9925115
